# Assay results taken from PubChem BioAssay AID651814 (National Center for Advancing Translational Sciences (NCATS), 2012).
# Several values for one entry are separate records, joined by “and”; a condition that tells them apart may be missing. Equal values may be shown once. Hit rate of the full screen: of about 2,100 compounds, about 590 (28%) were called active. Another 42% or so got no clear call; they are omitted. Calls follow the shape of the dose curve; as a rule, active = well fitted inhibition curve with a large enough effect; inconclusive = small, poorly fitted or top-dose-only effect; inactive = flat fitted curve, though single readings scatter. This is one part of the list.
# Molecular target: DNA dC->dU-editing enzyme APOBEC-3F (Homo sapiens) (UniProt Q8IUX4)
# Test: qHTS for inhibitors of Vif-A3F interactions: Cherry picks; also: nearly all actives have a fitted effect of over 70% in size;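 as to max response: % of control where 0% means no effect; active compounds raise eYFP fluorescence by blocking Vif-driven A3F loss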
# Details: HeLa A3F-eYFP + Vif (tagged APOBEC3F with the HIV-1 protein that degrades it), eYFP fluorescence, 24 h
# Summary of the method: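 Read-out: yellow fluorescence (ex 488 nm, em 500-530 nm) by laser-scanning cytometer after 24 h compound exposure, several concentrations, at 37 deg C. Cells: HeLa line stably co-expressing Vif and C-terminally eYFP-tagged A3F; MG132 served as positive control.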
# Potency is read from the fitted curve at half-maximal effect.
# DNA dC->dU-editing enzyme APOBEC-3F (Homo sapiens), sequence (Q8IUX4 whole entry, looked up): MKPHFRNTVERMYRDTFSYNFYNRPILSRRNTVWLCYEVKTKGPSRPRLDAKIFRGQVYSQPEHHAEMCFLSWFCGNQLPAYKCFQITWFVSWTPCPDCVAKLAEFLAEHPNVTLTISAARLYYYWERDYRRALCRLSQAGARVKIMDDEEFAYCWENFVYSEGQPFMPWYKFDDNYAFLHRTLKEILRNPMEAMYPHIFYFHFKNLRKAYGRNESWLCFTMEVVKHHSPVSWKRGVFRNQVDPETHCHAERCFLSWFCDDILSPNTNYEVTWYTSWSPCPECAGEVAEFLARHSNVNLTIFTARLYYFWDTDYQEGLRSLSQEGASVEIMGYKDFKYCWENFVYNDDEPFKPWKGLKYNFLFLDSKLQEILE
SMILES,max response,Potency
CN(C)CCNc1ccc2ncn3c4ccc(O)cc4c(=O)c1c23,,20.6 µM (active)
N#C/C(=C/c1ccc(N2CCCCC2)o1)c1cccc(F)c1,,5.17 µM (active)
CCOc1ccc(-c2cc(C(=O)N/N=C(\C)c3cccnc3)c3ccccc3n2)cc1,-8.69% (inactive),
O=C(Nc1nnc(-c2ccc3c(c2)CCCC3)o1)c1c(F)cccc1F,0.764% (inactive),
COc1ccc(NC(=O)C2Cc3c(-c4cccc(C(C)=O)c4)ccnc3O2)cn1 (stereo not drawn),-25.1% (inactive),
COc1cccc(-c2ccc3c(N)c(C(=O)c4ccc(Br)cc4)sc3n2)c1,,10.3 µM (active)
Cc1cc(-n2c(SCC(=O)Nc3ccc(Br)cc3)nc3n[nH]c(C)c3c2=N)ccc1Cl,-24.1% (inactive),
CN(C)c1ccc2nc3c(=O)[nH]c(=O)nc-3n(CC(O)C(O)C(O)CO)c2c1 (stereo not drawn),-2.88% (inactive),
COc1ccc(N=Cc2oc3ccc4ccccc4c3c2O)cc1,,5.17 µM (active)
CCN(CC)c1ccc(C=NNc2ccc([N+](=O)[O-])cn2)cc1,-25.4% (inactive),
O=C1c2cccc3c([N+](=O)[O-])ccc(c23)C(=O)N1c1ccccn1,-0.304% (inactive),
N#Cc1c(NC(=O)/C=C/C(=O)O)sc2c1CCN(Cc1ccccc1)C2,-10.7% (inactive),
COc1ccc(NC(=O)c2sc3nc(-c4ccc(OC)cc4)cc(C(F)(F)F)c3c2N)cc1,,1.3 µM (active)
CCc1c(C)nc(SCC(=O)c2cccs2)c(C#N)c1C,0.208% (inactive),
O=C1NC(c2ccccc2Br)=N/C1=C\c1ccco1,-25.1% (inactive),
C=C1C(=O)O[C@@H]2[C@H]1[C@@H](OC(=O)/C(C)=C/C)C/C(C)=C\C(=O)/C=C(\C)[C@@H]2O,-29.6% (inactive),
Cc1nnc(SCC(=O)NCc2ccccc2F)c2nn(-c3ccc(Cl)cc3)c(C)c12,,16.4 µM (active)
Cc1oc(C)c2c(=O)ccc3c(c12)OC(N)=C(C#N)C3c1ccc(F)cc1 (stereo not drawn),1.74% (inactive),
Cc1ccc(-c2cc(NC=O)c3ncc(-c4cnn(C)c4)n3c2)cc1,,7.9 µM (active)
CC(C)N1CCc2c(sc(NC(=O)c3cc4cc([N+](=O)[O-])ccc4s3)c2C(N)=O)C1,,20.6 µM (active)
COc1cc(N2CCCC2)c(OC)cc1/C=C(/C#N)c1ccc(Br)cc1,,7.31 µM (active)
Cc1ccc2nc(/C(C#N)=C/c3ccc(-c4cccc([N+](=O)[O-])c4)o3)[nH]c2c1,-29.2% (inactive),

SMILES,max response,Potency
CCOC(=O)C1CCCN(C(=O)c2ccc3nc(-c4cccc(OC)c4)oc3c2)C1 (stereo not drawn),-18.5% (inactive),
COc1ccc(C(=O)C[n+]2cc(Br)cc3ccccc32)cc1,,8.2 µM (active)
CC[n+]1c(/C=C/Nc2ccccc2)oc2ccccc21,,7.31 µM (active)
CN(C)c1ccc(/C=C/c2ccnc3ccc(Br)cc23)cc1,,3.66 µM (active)
N#C/C(=C/c1ccc(N2CCCCCC2)o1)c1ccc(Cl)cc1,,3.66 µM (active)
CCOC(=O)N1CCC(Nc2nc3ccccc3n3nnnc23)CC1,-9.96% (inactive),
CCSc1nnc(-c2sc3nnc(-c4ccccc4)c(-c4ccccc4)c3c2N)o1,,16.4 µM (active)
CCc1ccc(NC(=O)c2sc3nc(C)c(C(=O)Nc4ccc(C)cc4C)c(-c4ccco4)c3c2N)cc1,,23.1 µM (active)
CN(C)c1ccc(/C=C/c2ccnc3ccc(N)cc23)cc1,,20.6 µM (active)
O=[N+]([O-])c1ccccc1S(=O)(=O)Nc1ccc(-c2ccc(N3CCOCC3)nn2)cc1,-8.95% (inactive),
CN(NC(=O)c1ccccc1)c1nc2ccccc2nc1C(F)(F)F,-29.3% (inactive),
Oc1sc(C=Nc2ccccc2)c2ccccc12,,20.6 µM (active)
COC(=O)C1C2CC3c4[nH]c5cc(OC)ccc5c4CCN3CC2CC(OC2CCCCO2)C1OC (stereo not drawn),-12.1% (inactive),
CCN(CC)c1ccc2cc(-c3nc(-c4ccc(Cl)cc4Cl)cs3)c(=O)oc2c1,-3.92% (inactive),
Cc1c(N=C2N=C(NC(=O)c3cccs3)c3ccccc32)c(=O)n(-c2ccccc2)n1C,,15.8 µM (active)
CCOC(=O)/C=c1\s/c(=C\c2c(OC)ccc3ccccc23)c(=O)n1CC(=O)NCC1CCCO1 (stereo not drawn),,14.6 µM (active)
N#C/C(=C\c1ccc(N2CCCCC2)o1)C(N)=O,,15.8 µM (active)
CN(C)c1ccc(/C=C2\SC(N3CCCCC3)=NC2=O)cc1,,16.4 µM (active)
COC(=O)c1ccccc1NC(=O)C1CC(=O)N(c2ccc(OC)cc2)C1 (stereo not drawn),-29% (inactive),
O=C1c2ccccc2-c2onc3c(N4CCN(C5CCCCC5)CC4)cc(NCCO)c1c23,,3.66 µM (active)
CCOC(=O)c1csc(NC(=O)c2cc(-c3ccccn3)nc3ccccc23)n1,-1.96% (inactive),
CC(CC(=O)Nc1ccc2c(c1)c(=O)n(C)n2-c1ccccc1)c1ccccc1 (stereo not drawn),,4.98 µM (active)

SMILES,max response,Potency
COC(=O)C1=C(Nc2ccc(C)cc2)C=C(C)C(C(=O)OC)C1c1cccc(OC)c1 (stereo not drawn),-20.5% (inactive),
C/C(=N\Nc1nc(C)cc(-c2ccccc2)n1)c1ccc(F)cc1,-6.16% (inactive),
COc1cc(/C=C2/CCC/C(=C\c3cc(O)c(OC)c(Cl)c3)C2=O)cc(Cl)c1O,,8.2 µM (active)
Cc1cc(C(F)(F)F)c2c(N)c(C(=O)Nc3cc(C)on3)sc2n1,-20.9% (inactive),
COc1ccc(OC)c(CNc2nc3ccc(C)cc3n3nnnc23)c1,-21.9% (inactive),
Cn1nnnc1SCCNCc1cc(Br)ccc1OCc1ccccc1Cl,-14.7% (inactive),
CCN(CC)C(=O)Cn1c(C)c(/C=C/c2cc[n+](C)cc2)c2ccccc21,,11.2 µM (active)
Nc1nc2n[nH]nc2c(=O)[nH]1,,6.51 µM (active) and 3.53 µM (active)
Cc1nc2c3cc(F)ccc3n(Cc3ccccc3)c2s1,,4.98 µM (active)
CCC(=O)OCc1cnc(C)c2oc(=O)c(C(=O)Nc3ccccc3C(F)(F)F)cc12,-0.08% (inactive),
Cc1ccc2nc(NS(=O)(=O)c3ccc(Cl)cc3)c(Nc3ccc(C(=O)O)cc3)nc2c1,-8.36% (inactive),
COc1ccc(N2C(=O)NC3CC2(C)Oc2ccccc23)cc1OC (stereo not drawn),-29.4% (inactive),
CN1CCN(c2nc3ccccc3nc2NS(=O)(=O)c2ccc(Br)cc2)CC1,-2.09% (inactive),
COCCCNc1nc2ccccc2nc1NS(=O)(=O)c1ccccc1,-2.62% (inactive),
CC(C)NC(=S)N/N=C/c1sc(N2CCCCC2)nc1-c1cccs1,,16.4 µM (active)
Cc1cc(/C=C/c2ccnc3ccccc23)ccc1N,,14.6 µM (active)
O=C(/C=C/c1ccncc1)c1cc(Cl)ccc1O,3.83% (inactive),
CN1CCc2c(sc3c2C(=O)NC(c2ccc(-c4ccc(Cl)cc4)o2)N3)C1 (stereo not drawn),-10.4% (inactive),
O=C1c2cccc3c(N4CCCCC4)ccc(c23)C(=O)N1c1ccc(O)cc1,-17.3% (inactive),
CCN(CC)c1ccc(/C=C/c2ccccn2)cc1,,5.17 µM (active)
COc1ccc(C(=O)Nc2cc(C(C)=O)c(/C=C/N(C)C)oc2=O)cc1,,11.2 µM (active)
O=C1Nc2ccc(Br)cc2C12NNc1ccccc1O2 (stereo not drawn),,14 µM (active)

SMILES,max response,Potency
Cc1cc(OCC(=O)Nc2nnc(C3CC3)s2)ccc1Cl,2.35% (inactive),
C=C(NC(=O)C(=C)NC(=O)c1csc(C2=NC3c4csc(n4)C4NC(=O)c5csc(n5)C(C(C)(O)C(C)O)NC(=O)C5CSC(=N5)/C(=C/C)NC(=O)C(C(C)O)NC(=O)c5csc(n5)C3(CC2)NC(=O)C(C)NC(=O)C(=C)NC(=O)C(=C)NC(=O)C(C(C)C)NC2C=Cc3c(C(C)O)cc(nc3C2O)C(=O)OC4C)n1)C(N)=O (stereo not drawn),,12.5 µM (active)
c1ccc2c(CCc3c[nH]c4ccccc34)ccnc2c1,,20.6 µM (active)
O=C(Nc1nc2ccccc2s1)c1ccc([N+](=O)[O-])o1,-26.2% (inactive),
CN(/N=C/c1ccc(-c2ccc([N+](=O)[O-])cc2)o1)c1ccccc1,,0.731 µM (active)
COc1ccc(C2=NOC(C(=O)NCc3ccc(F)cc3)C2)cc1 (stereo not drawn),-16.1% (inactive),
COc1cccc(C2=CC(c3cccs3)n3nnnc3N2)c1 (stereo not drawn),,6.27 µM (active)
C#CCSc1nc(-c2cccs2)ccc1C#N,-28.5% (inactive),
COC(=O)[C@@]1(Cc2ccccc2)[C@@H]2C(=CC(=O)[C@H]2CC(=O)C(=O)N(C)C)CN1C(=O)c1ccccc1,-26.2% (inactive),
Cc1cccc(C(=O)Nc2nnc(C3=COCCO3)o2)c1,0.472% (inactive),
CCN(CC)c1ccc(/C=C/c2ccncc2)cc1,,4.11 µM (active)
COc1ccccc1/C=C/C=N/n1c(-c2ccc(C)cc2)n[nH]c1=S,-22% (inactive),
CCc1ccc2nc(SCC(=O)N3CC(=O)Nc4ccccc43)c(C#N)cc2c1,,15.8 µM (active)
Cc1ccc(NC(=S)NC(=O)c2ccc(F)cc2)cc1S(=O)(=O)Nc1cccc(Cl)c1,-16.8% (inactive),
Cc1ccc(S(=O)(=O)Nc2cc(Cl)c(O)c3ncccc23)cc1,-26.9% (inactive),
O=c1c2ccccc2sc2ccc(NCCCN3CCOCC3)cc12,,20.6 µM (active)
CC(C)(C)C(=O)/C(=C/c1ccc(Cl)cc1)n1cncn1,-2.57% (inactive),
Cc1c(C(=O)Nc2ccc(C(C)C)cc2)sc2nc3n(c(=O)c12)CCC3,-1.94% (inactive),
O=C(Nc1cc(F)cc(F)c1)c1ccc(NCCc2ccccc2)c([N+](=O)[O-])c1,,20.6 µM (active)
CN(C)c1ccc(/C=C/c2ccnc3ccccc23)cc1N,-19.7% (inactive),
CCN(CC)c1cc(C)c(/C=C/c2ccnc3ccccc23)cc1C,,13 µM (active)
CC(=O)/C(=C\N(C)C)Sc1ccc(Cl)cc1,1.31% (inactive),
